We go through 8 compounds from PubChem BioAssay (NCATS).

Unmarked numbers belong to inactive results. Inconclusive results are not listed. Active and inactive are the calls of the source. Unless noted, calls follow the shape of the dose curve; as a rule, active = well fitted curve in the direction sought with a large enough effect; inconclusive = small, poorly fitted or top-dose-only effect, or another doubt; inactive = no such curve, though single readings can be large; an effect the other way counts as inactive or inconclusive.

A short description of experiment [1]: Validation of Assay for Modulators of Lamin A Splicing (AID 1459; active = well fitted curve in the direction sought with a large enough effect in the signal ratio; the % refers to the signal ratio;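 also: cells exposed to compound for two days before reading; 0% is about no effect; ratio rise marks activators and ratio drop marks inhibitors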). The settings on record: Lamin A splicing dual RFP/GFP fluorescence reporter; series mostly up to 9.22 µM. In short, it runs like this: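 S3 HeLa cells stably expressing a lamin A-EGFP splicing minigene and DsRed2 were seeded at 600 cells/well in Opti-MEM with 2% FBS, pin-dosed, and incubated 48 hrs at 37 °C, 5% CO2. Laser-scanning cytometry (488 nm) gave GFP/RFP total intensity ratio.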

Experiment [2] deals with Endonuclease 4 (Escherichia coli (strain K12)) (UniProt P0A6C1). In words: Counterscreen for APE1 Inhibitors: qHTS Validation Assay for Inhibitors of Endonuclease IV (AID 1708). Also: % is scaled to controls: 0 for no effect and ±100 for the full control effect. The settings on record: E. coli endonuclease IV, DNA cleavage fluorescence; series mostly up to 57.1 µM. In short, it runs like this:
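E. coli EndoIV at 2 nM final, preincubated 15 min at room temperature with compound, then 50 nM TAMRA/BHQ-2 THF abasic-site duplex added. Buffer: 50 mM Tris-HCl pH 7.5, 50 mM NaCl, 2 mM MgCl2, 1 mM DTT, 0.01% Tween-20. Kinetic fluorescence increase, third minus first read.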

Experiment [3] is described as follows: qHTS for differential inhibitors of proliferation of Plasmodium falciparum line GB4 (AID 1816).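 Also: parasite growth measured after 72 h incubation; 0% = vehicle DMSO and -100% = reference inhibitor.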 The settings on record: Potency: Plasmodium falciparum GB4 proliferation inhibition; series mostly up to 28.7 µM. Background: In qHTS, concentration-response curves come from the screen itself.
The nature of experiment [4]: qHTS for differential inhibitors of proliferation of Plasmodium falciparum line 3D7 (AID 1876).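 Also: parasite growth measured after three days of culture; 0% = vehicle wells and -100% = reference inhibitor wells.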 As to conditions: P. falciparum 3D7 proliferation inhibition; series mostly up to 28.7 µM.
Experiment [5] is described as follows: qHTS for differential inhibitors of proliferation of Plasmodium falciparum line W2 (AID 1883).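 Also: parasites grown with compound for 72 h before lysis and staining; 0% = vehicle wells and -100% = control inhibitor wells.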 As to conditions: Potency: Plasmodium falciparum W2 proliferation inhibition; series mostly up to 28.7 µM.
Experiment [6] can be described thus: qHTS Assay for Modulators of Human Peripheral Myelin Protein 22 (PMP22) Expression/Activity (AID 1967; active = well fitted curve in the direction sought with a large enough effect in the signal ratio; the % refers to the signal ratio;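 also: 0% = untreated cells and 100% end not stated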). The settings on record: Cell-based PMP22 reporter, dual-color luciferase ratio, mouse Pmp22 promoter in mouse Schwann cells; series mostly up to 115 µM. In short, it runs like this: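 MSC80 mouse Schwann cells stably carrying Pmp22 promoter–green click beetle luciferase plus EF-alpha–red luciferase control were dosed for 24h at 37 °C. Dual-colour luminescence was filter-overlap corrected; %Activity came from green/red ratio versus untreated cells.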

Experiment [7] can be described thus: Validation screen for small molecules that induce DNA re-replication in MCF 10A normal breast cells (AID 463097). Also: 0% is about no effect; nearly all actives have a fitted effect of over 60% in size. As to conditions: MCF 10A cells, DNA re-replication phenotype imaging; series mostly up to 46.1 µM. Put shortly:
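Readout: Hoechst nuclear fluorescence intensity, 405 ex / 500-530 em, by scanning plate imager; re-replication scored as increase in nuclei with elevated DNA content. Cells exposed to compound 48 hr, 37 C, 5% CO2 beforehand.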

Experiment [8] in a line: Quantitative high throughput screen for delayed death inhibitors of the malarial parasite plastid, 96 hour incubation (AID 488745). Also: % is scaled to controls: 0 for no effect and ±100 for the full control effect; nearly all actives have a fitted effect of over 70% in size. The settings on record: Plasmodium falciparum growth; series mostly up to 28.7 µM. Put shortly:
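Luciferase-expressing P. falciparum in erythrocytes (2% hematocrit, 0.1% parasitemia) incubated with compound for 96 h at 37 C, 5% CO2, in RPMI 1640 with 0.5% Albumax. Growth inhibition read as decreased luminescence.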

The target in experiment [9] is Galactokinase (Homo sapiens) (UniProt P51570). In words: qHTS Validation Assay for Inhibitors of Human Galactokinase (GALK) (AID 493189). Also: 0% is about no effect. As to conditions: purified human GALK enzyme activity, qHTS 7-point titration; series mostly up to 57.5 µM. In short, it runs like this: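 GALK (5 nM) with 35 uM ATP and 100 uM galactose in HEPES pH8.0, MgCl2, NaCl, DTT, BSA; 1 h at room temperature. Residual ATP read by Kinase-Glo Plus luminescence after 10 min.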

A short description of experiment [10]: Validation screen for small molecules that induce DNA re-replication in SW480 colon adenocarcinoma cells (AID 504364). Also: 0% is about no effect. The settings on record: DNA re-replication phenotype (high-content imaging); series mostly up to 46.1 µM. In short, it runs like this:
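SW480 cells (250/well) exposed 48 h at 37 C, 5% CO2, then Hoechst-stained 40 min. Nuclear DNA content imaged by fluorescence scanning (405 nm excitation, 500-530 nm emission); re-replication scored as increased nuclei with elevated intensity.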

Experiment [11] deals with Voltage-gated inwardly rectifying potassium channel KCNH2 (Homo sapiens) (UniProt Q12809). In words: qHTS Assay for Small Molecule Inhibitors of the Human hERG Channel Activity (AID 588834).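 Also: top concentration of the series differs between compounds; % is scaled to controls: 0 for no effect and ±100 for the full control effect; lower thallium flux fluorescence means stronger hERG block; nearly all actives have a fitted effect of over 50% in size.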 As to conditions: U2OS BacMam hERG, FluxOR thallium flux fluorescence; series mostly up to 46.1 µM. In short, it runs like this: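 U2OS cells transduced with hERG via BacMam (MOI ~100), plated 2000/well, loaded with FluxOR thallium dye, compound ~10 min, then stimulation buffer; fluorescence decrease read kinetically; AC50 from Hill fits.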

The nature of experiment [12]: Counterscreen qHTS for small molecule stabilizers of the endoplasmic reticulum resident proteome: GLuc-NoTag assay (AID 1508627). Also: potency is read from the fitted curve at half-maximal effect.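 As to activity change, negative = inhibition: SH-SY5Y cells given compound then 100 nM thapsigargin to empty ER calcium; 0% = thapsigargin alone and -100% = DMSO vehicle control.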 As to conditions: Gaussia luciferase NoTag secretion counterscreen, luminescence, thapsigargin 100 nM for final 4 h; series mostly up to 76.4 µM. In short, it runs like this: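 SH-SY5Y cells stably expressing constitutively secreted GLuc without SERCaMP tag, exposed to compound for 19 hr, then to 100 nM thapsigargin for 4 hr at 37C. Medium luciferase was read by coelenterazine luminescence without lysis.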

In experiment [13] the target is RecQ-like DNA helicase BLM (Homo sapiens) (UniProt P54132). In words: qHTS Validation Assay for Inhibitors of Bloom's syndrome helicase (BLM) (AID 2364).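 Also: plate controls were DMSO vehicle for no effect and enzyme-free control for full effect.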 The settings on record: BLM helicase DNA unwinding, fluorescence, in vitro; series mostly up to 57.1 µM. In short, it runs like this: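 50 nM BLM preincubated 15 min at room temperature with compound in pH 8.0 Tris buffer containing 2.5 ug/ml poly(dI-dC); started with 200 nM TAMRA/BHQ-2 forked duplex and 2 mM ATP (final). Unwinding read as TAMRA fluorescence increase, two reads 2 h apart.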

A short description of experiment [14]: Validation screen for inhibitors of Lassa infection (AID 463096; calls by dose curve; also: % is scaled to controls: 0 for no effect and ±100 for the full control effect). The settings on record: Lassa virus infection, cell-based; series mostly up to 46.1 µM.
Experiment [15] is described as follows: Cell Viability qHTS for small molecule stabilizers of the endoplasmic reticulum resident proteome (AID 1508629).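 Also: compound exposure about 46 h in total before the viability read.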 Also: potency is read from the fitted curve at half-maximal effect.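 As to max response: human SH-SY5Y neuroblastoma cells carrying the GLuc-SERCaMP reporter; % is scaled to controls: 0 for no effect and ±100 for the full control effect.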 As to conditions: cell viability counter-screen, 100 nM thapsigargin for final 4 h.

Sequence of Galactokinase (Homo sapiens) (P51570 whole entry, looked up): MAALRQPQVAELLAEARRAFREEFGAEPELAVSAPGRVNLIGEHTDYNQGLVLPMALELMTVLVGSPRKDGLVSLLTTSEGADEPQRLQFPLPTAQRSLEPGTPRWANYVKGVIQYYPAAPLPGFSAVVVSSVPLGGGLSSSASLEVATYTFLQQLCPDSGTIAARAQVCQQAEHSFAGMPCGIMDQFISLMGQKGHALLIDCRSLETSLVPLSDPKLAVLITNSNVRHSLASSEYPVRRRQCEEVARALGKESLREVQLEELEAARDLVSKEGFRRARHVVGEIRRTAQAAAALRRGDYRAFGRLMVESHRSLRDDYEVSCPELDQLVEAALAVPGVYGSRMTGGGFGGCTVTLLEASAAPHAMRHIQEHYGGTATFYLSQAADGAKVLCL
Sequence of Voltage-gated inwardly rectifying potassium channel KCNH2 (Homo sapiens) (Q12809 whole entry, looked up): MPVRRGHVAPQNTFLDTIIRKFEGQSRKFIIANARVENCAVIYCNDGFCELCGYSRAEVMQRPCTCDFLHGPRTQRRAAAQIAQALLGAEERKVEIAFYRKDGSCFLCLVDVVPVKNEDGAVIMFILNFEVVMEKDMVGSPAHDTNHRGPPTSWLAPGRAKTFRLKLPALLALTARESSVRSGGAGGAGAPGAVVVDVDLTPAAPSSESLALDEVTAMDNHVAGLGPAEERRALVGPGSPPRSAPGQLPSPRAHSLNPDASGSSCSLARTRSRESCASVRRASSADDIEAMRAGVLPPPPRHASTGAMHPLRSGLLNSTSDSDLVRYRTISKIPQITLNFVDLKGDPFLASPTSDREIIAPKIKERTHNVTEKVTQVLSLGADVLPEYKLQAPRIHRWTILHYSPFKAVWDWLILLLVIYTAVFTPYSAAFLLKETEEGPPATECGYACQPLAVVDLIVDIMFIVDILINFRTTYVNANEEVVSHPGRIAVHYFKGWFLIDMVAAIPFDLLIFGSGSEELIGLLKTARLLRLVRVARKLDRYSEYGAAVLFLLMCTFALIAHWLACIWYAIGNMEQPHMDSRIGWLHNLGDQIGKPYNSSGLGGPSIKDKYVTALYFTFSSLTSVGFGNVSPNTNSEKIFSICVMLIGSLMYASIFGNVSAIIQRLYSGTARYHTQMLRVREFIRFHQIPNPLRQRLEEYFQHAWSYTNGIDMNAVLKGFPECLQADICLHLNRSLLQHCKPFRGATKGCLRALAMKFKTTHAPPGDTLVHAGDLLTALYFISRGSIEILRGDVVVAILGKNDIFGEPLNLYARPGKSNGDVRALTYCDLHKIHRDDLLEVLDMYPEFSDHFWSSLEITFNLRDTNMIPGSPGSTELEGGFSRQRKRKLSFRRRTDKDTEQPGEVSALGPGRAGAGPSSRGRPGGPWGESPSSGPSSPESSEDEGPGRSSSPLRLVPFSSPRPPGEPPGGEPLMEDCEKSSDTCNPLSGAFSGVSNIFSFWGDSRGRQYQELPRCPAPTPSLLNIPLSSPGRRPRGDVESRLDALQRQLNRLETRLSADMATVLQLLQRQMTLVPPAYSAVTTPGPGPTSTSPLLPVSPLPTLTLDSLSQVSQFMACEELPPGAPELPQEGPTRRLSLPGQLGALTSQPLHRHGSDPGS
Sequence of RecQ-like DNA helicase BLM (Homo sapiens) (P54132 whole entry, looked up): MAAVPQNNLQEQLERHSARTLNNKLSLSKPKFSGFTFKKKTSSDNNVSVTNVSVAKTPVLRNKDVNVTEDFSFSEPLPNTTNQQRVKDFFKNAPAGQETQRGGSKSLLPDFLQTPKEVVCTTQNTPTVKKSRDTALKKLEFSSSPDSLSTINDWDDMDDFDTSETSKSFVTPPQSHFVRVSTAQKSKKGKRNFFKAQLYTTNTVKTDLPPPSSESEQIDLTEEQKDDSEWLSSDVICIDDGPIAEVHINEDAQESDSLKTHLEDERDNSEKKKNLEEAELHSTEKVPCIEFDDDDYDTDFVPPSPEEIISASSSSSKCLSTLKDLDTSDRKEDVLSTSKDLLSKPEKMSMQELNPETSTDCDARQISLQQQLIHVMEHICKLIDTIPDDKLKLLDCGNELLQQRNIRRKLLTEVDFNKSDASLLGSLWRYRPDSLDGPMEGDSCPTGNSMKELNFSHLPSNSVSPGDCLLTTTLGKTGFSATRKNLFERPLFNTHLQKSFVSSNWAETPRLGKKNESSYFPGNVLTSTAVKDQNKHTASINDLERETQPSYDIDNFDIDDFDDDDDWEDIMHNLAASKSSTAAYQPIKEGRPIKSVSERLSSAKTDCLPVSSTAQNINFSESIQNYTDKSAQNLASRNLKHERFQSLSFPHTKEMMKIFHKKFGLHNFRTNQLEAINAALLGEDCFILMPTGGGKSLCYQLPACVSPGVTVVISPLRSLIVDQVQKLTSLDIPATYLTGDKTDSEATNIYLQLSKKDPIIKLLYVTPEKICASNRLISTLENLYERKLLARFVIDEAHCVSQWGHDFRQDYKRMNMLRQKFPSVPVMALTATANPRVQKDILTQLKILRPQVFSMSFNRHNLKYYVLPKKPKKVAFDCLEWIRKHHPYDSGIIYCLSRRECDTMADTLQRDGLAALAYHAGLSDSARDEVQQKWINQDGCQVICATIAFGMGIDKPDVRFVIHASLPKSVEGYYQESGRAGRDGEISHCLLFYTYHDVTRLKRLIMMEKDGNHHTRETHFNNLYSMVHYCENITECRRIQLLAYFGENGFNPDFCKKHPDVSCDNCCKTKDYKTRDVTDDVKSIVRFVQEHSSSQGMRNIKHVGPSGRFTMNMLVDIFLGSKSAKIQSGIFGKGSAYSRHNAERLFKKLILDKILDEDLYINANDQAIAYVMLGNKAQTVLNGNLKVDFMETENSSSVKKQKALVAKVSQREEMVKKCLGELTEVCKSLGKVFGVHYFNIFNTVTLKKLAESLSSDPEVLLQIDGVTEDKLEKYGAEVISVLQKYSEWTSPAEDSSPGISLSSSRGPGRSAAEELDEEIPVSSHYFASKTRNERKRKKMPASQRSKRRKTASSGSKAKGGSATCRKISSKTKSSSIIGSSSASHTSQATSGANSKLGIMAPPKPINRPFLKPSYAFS

Consider `COc1ccc(CCN)cc1O`, for which the compound was classed as inactive in [1], in [2], in [6] and in experiment [9]. The Potency entry in experiment [3], in [4], in experiment [5], in experiment [7], in experiment [8] and in [10] was “inactive” in each case. The Potency result in [11] is “inactive”.

Consider `NC(N)=NCCCCCCCCCCN=C(N)N`, for which the Potency entry in experiment [12] is “inactive”.

Turning to `N[C@H](CCCCCP(=O)(O)O)C(=O)O`, the compound was classed as inactive in experiment [1] and in [9]. The Potency result in experiment [3], in experiment [4], in experiment [5], in experiment [13], in [14] and in experiment [7] was “inactive” in each case. For the same compound, the Potency entry in [8], in [10] and in experiment [11] was “inactive” throughout.

As for `N[C@@H](Cn1cc(I)c(=O)[nH]c1=O)C(=O)O`, the compound was classed as inactive in [1], in experiment [6] and in [9]. The Potency result in experiment [3], in [4], in experiment [5], in experiment [14], in experiment [7] and in [8] was “inactive” in each case. The Potency entry in experiment [10] and in [11] was “inactive” each time.

For `C[C@H](N)Cc1c[nH]c2ccc(OCc3cccs3)cc12`, the Potency entry in experiment [12] is “inactive”.

`CC(C)C[C@H](NC(=O)[C@H](Cc1ccccc1)NC(=O)CNC(=O)[C@H](C)NC(=O)[C@@H](N)Cc1ccc(O)cc1)C(=O)O`: in [12], the activity change, negative = inhibition is 12% [at 9.46 µM]. Further, in [15], the max response is 9.07%.

As to `COc1ccc2[nH]cc(CCN(C)C)c2c1`, the result in experiment [1], in [2], in experiment [6] and in experiment [9] was inactive. The Potency entry in experiment [4], in experiment [13], in experiment [14], in experiment [7], in experiment [8] and in experiment [10] was “inactive” in each case. Moreover, the Potency entry in [11] was “inactive”.

Take `CCN(CC)CCO[C@H]1CC[C@@]2(C)C(=CC[C@@H]3[C@H]2CC[C@]2(C)C(=O)CC[C@H]32)C1`: the figures for the Potency in experiment [12] and in [15] were 25.1 µM (active) and 12.6 µM (active), respectively.
